Screening results from PubChem.
Rows were chosen to be rich in hits. Some 12% of all compounds tested hit in one or more screens of this group.
PLK1 PBD block: blocks phosphopeptide binding to human PLK1 polo-box domain. Plk1 PBD binding of FITC phosphopeptide, fluorescence polarization. P53350. Potency, µM, without a hit: max response, negative = inhibition, usual class: inhibitors. 360,000 tested, 2.8% active. AID 720504; note: series mostly up to about 57 µM; nearly all actives have a fitted effect of over 65% in size
Gal4-VP16 FLuc: counter-screen for ROR gamma inhibitors: Gal4-VP16 reporter | Drosophila S2 Gal4-VP16 UAS-luciferase, luminescence, 20 h | Potency, µM (doses to about 53.6 µM), for the others: top-dose activity, negative = inhibition, most hits filed as inhibitors | 310,000 tested, 3.5% active;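 note: Gal4-VP16 expression switched on by copper sulfate through the metallothionein promoter; nearly all actives have a fitted effect of over 50% in size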
Sfp PPTase inh: inhibitors of Bacillus subtilis Sfp phosphopantetheinyl transferase; Biochemical Sfp PPTase activity, qHTS; Potency, µM, for the others: largest response in the series, negative = inhibition, most hits filed as inhibitors; 310,000 tested, 3.5% active;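 note: the enzyme is Sfp with the accession as filed and its product quenches rhodamine fluorescence; 0% = enzyme reaction without inhibitor and -100% = no enzyme wells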
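Fluorescence-quenching assay: 15 nM Sfp-PPTase preincubated 15 min at room temperature with compound, then 5 uM rhodamine-CoA and 12.5 uM BHQ-2-labelled YbbR peptide added. Fluorescence (ex 525/em 598 nm) read at start and after 30 min; difference gives rate.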
RORgamma inh: ROR gamma (mouse) transcription inhibition; P51450; Drosophila S2 Gal4-RORgamma UAS-luciferase reporter, 20 h; Potency, µM (doses to about 53.6 µM), without a hit: at the top dose activity change, negative = inhibition, most hits filed as inhibitors; 310,000 tested, 5.4% active; AID 2551; note: nearly all actives have a fitted effect of over 60% in size
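Luciferase reporter read in Schneider cells carrying Gal4-RORγ (mouse) and UAS-Photinus luciferase; cells given compound 1 h before 700 uM copper sulfate induction, then incubated 20 h at ambient temperature.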
ALDH1A1 block: inhibitors of human aldehyde dehydrogenase 1A1; P00352; Purified ALDH1A1, NADH fluorescence, propionaldehyde substrate; Potency, µM (series often up to 75.3 µM), for the others: at the top dose activity, negative = inhibition, most hits filed as inhibitors; 220,000 tested, 7.3% active; AID 1030; active = well fitted inhibition curve with a large enough effect, not every such curve was filed as active; inconclusive = small, poorly fitted or top-dose-only effect, or another doubt; inactive = no such curve, though single readings can be large or run the other way;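 note: plate controls were no enzyme wells and a reference inhibitor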
Target sequence (P00352 whole entry, looked up): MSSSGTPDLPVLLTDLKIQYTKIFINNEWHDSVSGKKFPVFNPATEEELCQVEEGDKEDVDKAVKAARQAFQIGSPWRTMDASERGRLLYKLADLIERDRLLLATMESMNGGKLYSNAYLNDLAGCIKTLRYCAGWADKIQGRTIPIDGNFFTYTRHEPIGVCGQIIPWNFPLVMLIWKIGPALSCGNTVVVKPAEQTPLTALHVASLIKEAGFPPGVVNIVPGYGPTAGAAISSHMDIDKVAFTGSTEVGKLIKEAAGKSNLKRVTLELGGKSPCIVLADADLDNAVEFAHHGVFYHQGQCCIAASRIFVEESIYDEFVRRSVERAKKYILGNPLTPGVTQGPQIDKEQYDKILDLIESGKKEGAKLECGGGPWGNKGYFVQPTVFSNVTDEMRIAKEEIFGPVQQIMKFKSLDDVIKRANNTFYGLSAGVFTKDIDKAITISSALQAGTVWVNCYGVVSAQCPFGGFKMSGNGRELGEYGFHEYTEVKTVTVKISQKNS
The depositor's hits bear a star; ? = inconclusive; / = no result shown; ! = not active in a repeat; [ ] = another dose, or the depositor's remark. Unless noted, calls come from the whole dose curve; as a rule, active = well fitted curve in the direction sought with a large enough effect; inconclusive = small, poorly fitted or top-dose-only effect, or another doubt; inactive = no such curve, though single readings can be large; an effect the other way counts as inactive or inconclusive. Unless noted, % is set by controls: 0 for no effect and ±100 for the full control effect; potency is the fitted concentration of half-maximal effect.

SMILES | PLK1 PBD block | Gal4-VP16 FLuc | Sfp PPTase inh | RORgamma inh | ALDH1A1 block
CN(C)S(=O)(=O)c1cccc(NC(=O)COC(=O)c2ccc(Br)o2)c1 | -1.0% | 6.4% | 4.5% | 44.6% | 3.4%
CN1CCN(C(=S)NC(=O)/C=C/c2ccccc2Cl)CC1 | -18.8% | ? | -14.3% | 2.51µM* | ?
CC1CCC(=C(C#N)c2nc(-c3cc4ccccc4oc3=O)cs2)CC1 (stereo not given) | 26.7µM* | ? | 2.8% | -18.2% | -2.5%
CN1CCN(C(=S)NC(=O)/C=C/c2ccccc2)CC1 | 0.4% | ? | 1.4% | 11.2µM* | -4.9%
Cc1ccc(C2=NC3(CCCCCC3)NC2=S)cc1 | -6.1% | 2.24µM* | 9.5% | 1.41µM* | 4.0%
COc1ccccc1CCNC(=O)C(=O)NCC1OCCN1S(=O)(=O)c1ccc(Br)cc1 (stereo not given) | 6.4% | 35.5µM* | 4.1% | ? | -16.6%
CCOC(=O)c1sc(N2C(=O)C(O)=C(C(=O)c3ccc(C)o3)C2c2ccc(OC)c(OC)c2)nc1C (stereo not given) | ? | 16.3% | 12.0% | 34.3% | /
COc1cc(C)c(NC(=S)Nc2cccc(Cl)c2C)cc1OC | -2.2% | ? | ? | 12.6µM* | ?
Cc1ccc(Sc2cnn(-c3ccccc3)c(=O)c2Cl)cc1 | -0.3% | 0.0% | -9.7% | -0.3% | 0.0%
O=C(C#Cc1ccccc1)Nc1cccc(F)c1 | -4.6% | / | ? | / | /
NC(=S)NN=C(c1ccccc1)c1ccccc1 | -17.1% | ? | 12.0% | 7.08µM* | /
S=C(c1ccc(-c2cc(Cl)ccc2Cl)o1)N1CCOCC1 | -13.5% | / | 25.1µM* | 26.0%[0.365 µM] | 22.4µM*
Cc1onc(-c2ccccc2)c1-c1n[nH]c(=S)n1-c1ccccc1Cl | -4.4% | 15.8µM* | 13.3% | 4.47µM* | -3.7%
CC(C)n1nnnc1C1c2ccccc2C(=O)N1Cc1ccccc1 (stereo not given) | -2.4% | / | / | / | /
COc1ccc2c(c1)OC1(O)COc3cc(OC)c(OC)cc3C1=C2 (stereo not given) | / | -20.8% | -3.6% | 11.8% | ?
COc1ccc(CCN2C(=O)CCC2(C)c2nnnn2-c2ccc3c(c2)OCCO3)cc1OC (stereo not given) | -5.4% | / | / | / | /
COc1cc([N+](=O)[O-])cc(/C=N/NC(=O)CC#N)c1O | / | 4.5% | 8.4% | -27.2% | 14.1µM*
Cc1ccc(S(=O)(=O)N2C[C@H]3C(=O)C[C@@H](c4ccc(Cl)cc4)N(S(=O)(=O)c4ccccc4C)[C@H]3C[C@H]2c2ccccc2)cc1 | -4.6% | / | / | / | /
Cc1n[nH]c(=S)n1-c1cccc(Cl)c1 | -15.8% | ? | ? | 11.2µM* | -8.3%
CN(C)c1ncc2nc(-c3cccs3)c(=O)n(C)c2n1 | / | -1.9% | 4.4% | 6.5% | 6.8%
CC(C)N(C(=O)COC(=O)CNC(=O)c1ccc(Br)cc1)c1ccccc1 | -4.4% | -2.8% | 5.8% | 2.0% | 4.3%
C=C(C)CN=C1SC(C(=O)Nc2sc3c(c2C(=O)OC)CCC3)C(N)=C1C(N)=O (stereo not given) | -7.1% | -10.4% | ? | ? | 25.1µM*
CC(/C=N/NC(=O)Cc1cccs1)=C\c1ccco1 | -9.7% | -18.5% | ? | ? | ?
NS(=O)(=O)c1ccc(NC(=S)NC(=O)c2cccs2)cc1 | -6.3% | -1.5% | ? | -18.7% | /
CN(C)CCn1c2ccccc2c2nc3ccc([N+](=O)[O-])cc3cc21 | -11.3% | 11.2µM* | 9.8% | 7.94µM* | /
SMILES | PLK1 PBD block | Gal4-VP16 FLuc | Sfp PPTase inh | RORgamma inh | ALDH1A1 block
COc1ccc(NC(=S)N(CCCN2CCCC(C)C2)Cc2cccs2)cc1 (stereo not given) | -17.5% | -6.8% | 17.5% | 11.2µM* | ?
COc1cc(C2C(C(C)=O)=C(O)C(=O)N2Cc2ccccc2)ccc1O (stereo not given) | -1.8% | 3.7% | 11.2% | 5.4% | /
C=CCN1C(=O)C2(OCCCO2)c2cc(Cl)ccc21 | -3.1% | / | 9.9% | / | /
COc1cccc(C2=Nn3c(nnc3-c3ccc(OC)c(OC)c3)SC2)c1 | / | 0.3% | -0.3% | -40.0% | /
CC[C@@H](C)[C@@H](CO)NC(=O)[C@H]1O[C@@H](n2cnc3c(N)ncnc32)[C@H](O)[C@@H]1O | -3.7% | / | / | / | /
CCC(=O)Nc1nc2ccccc2n1Cc1ccc(C)cc1 | -1.0% | 0.891µM* | 22.9% | 0.398µM* | -0.7%
NC=O | / | 1.4% | / | -10.1% | 10.8%
COc1ccc2[nH]c(=O)c(CN(Cc3cccs3)C(=S)Nc3cccc(C)c3)cc2c1 | -3.6% | -9.7% | -9.8% | -5.0% | ?
CC(C)(C)c1ccc(C(=O)Nc2ccc(C(=O)NCc3cccnc3)cc2)cc1 | 6.1% | 28.2µM* | -20.8% | ? | /
Cc1cc(O)c2c(c1O)C(=O)[C@]13C(=C2O)C(=O)[C@@H]2[C@@H](O)[C@H]1[C@@H]1[C@H](O)[C@H]3C(=O)C3=C(O)c4c(O)cc(C)c(O)c4C(=O)[C@]312 | 29.9µM* | / | / | / | /
Cc1ccccc1CSCCNC(=S)Nc1ccccc1 | -9.8% | 7.08µM* | -5.1% | 2.24µM* | -9.8%
O=C1Nc2ccccc2N=C(c2ccccc2)C1N1CCOCC1 (stereo not given) | -5.9% | 0.2% | 10.1% | -19.7% | 22.4µM*
Clc1cccc(OCCn2cncn2)c1Cl | -17.8% | -8.6% | -25.7% | 16.6% | -8.3%
CCN1C(=O)NC2=C(C(=O)c3ccccc32)C1c1ccccc1F (stereo not given) | -7.4% | -4.0% | -10.3% | 6.0% | 0.316µM*
Cc1cccc(-n2nc(C(=O)c3ccco3)cc(-c3nc4ccccc4[nH]3)c2=N)c1 | -5.1% | 5.01µM* | 26.9% | 2.51µM* | -1.7%
Fc1ccc2nc(Nc3ccccc3)sc2c1 | -9.7% | -7.1% | 11.5% | -40.5% | 2.3%
O=C(NNC(=O)c1cc(-c2ccccc2)nc2ccccc12)Nc1cccc(Cl)c1 | -10.9% | -0.4% | 17.6% | 30.9% | -6.7%
COc1cc2[nH]c(=S)n(CCN3CCOCC3)c(=O)c2cc1OC | -5.6% | -4.7% | 17.8µM* | ? | -15.1%
Cc1cc(/C=N/NC(N)=S)c(C)n1-c1ccc(Cl)c(Cl)c1 | -11.1% | 3.16µM* | ? | 1.41µM* | 15.8µM*
CCCCCCCCCC(=O)NO | / | -10.3% | -2.4% | 27.0% | /
CO[C@@H]1COC(=O)C/C=C\[C@@H](C)[C@H](OC)COC(=O)C/C=C\[C@H]1C | / | 0.3%[10 µM] | 11.4% | -13.1%[10 µM] | 10.9%[13.5 µM]
O=C(CCCN1C(=O)/C(=C/c2cccs2)SC1=S)Nc1ccccn1 | 18.9µM* | ? | ? | -29.9% | -17.9%
COc1ccc(OC)c(NC(=O)CSc2nnc(C3CCCCC3)n2-c2ccccc2)c1 | 26.7µM* | -16.4% | 2.6% | -0.5% | ?
CC(=O)c1sc(NC(=O)c2c(F)cccc2F)nc1-c1ccccc1 | -3.7% | -14.1% | -4.2% | 16.8% | 11.2µM*
Nc1cc(C(=O)O)[nH]c(=O)n1 | / | / | / | / | 5.0%[13.5 µM]
COC(=O)[C@@]1(Cc2ccccc2)[C@H]2c3cc(C(=O)N(C)C)n(Cc4ccc(O)c(OC)c4)c3C[C@H]2CN1C(=O)c1ccccc1 | / | 11.8% | -4.3% | 40.2% | 7.4%
CCOC(=O)[C@]12CCC=C1N(Cc1ccccc1)C(=O)[C@H](CC(=O)NCc1cccs1)C2 | -13.0% | / | / | / | /
